Experiment [1] can be described thus: inhibitors of TNFa-induced NFkB p65 translocation, primary screen, imaging, HUVEC, MLSMR starter and 10KST1 sets (AID 438;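 active = inhibition above 20% together with a positive visual image hit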;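 also: compound added about 3h40 before a 20 min TNFalpha stimulation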;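 as to inhibition: signal is the nuclear over cytoplasmic p65 intensity ratio per well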). The settings on record: HUVEC TNFa-induced p65 nuclear translocation; cell count: measured here: nuclei count (cytotoxicity indicator), at 2.08 µM; inhibition: at 2 µM, stronger effect = higher value, 0% TNFa-plus-vehicle, 100% no-TNFa wells.
Experiment [2] is described as follows: inhibitors of mutant huntingtin aggregation, primary screen, imaging, exon1htt(103Q)mCFP cells, high-content imaging (AID 483;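 active = visual image review flags a hit and inhibition of aggregation exceeds 20%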;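 also: compound exposure lasted 3 days before fixation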;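 as to nuclei count: percent of the per-plate median nuclei count of sample wells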). The conditions noted are these: exon1htt(103Q)mCFP cell line, aggregate imaging, at 2 µM; inhibition of aggregation: stronger effect = higher value; nuclei count: measured here: cell count, toxicity.
The nature of experiment [3]: inhibitors of E-selectin induction by TNFa, primary screen, imaging, HUVEC, immunofluorescence, MLSMR starter and 10KST1 sets (AID 487;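 active = visually confirmed hit in the image check and inhibition above 20%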;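 as to inhibition: signal is fraction of cell area covered by stained E-selectin grains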;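 as to nuclei count: 100% = median nuclei count of all wells on the same plate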). The settings on record: HUVEC TNFalpha-induced E-selectin immunofluorescence imaging, at 2 µM; inhibition: stronger effect = higher value; nuclei count: measured here: cell number, toxicity.
Experiment [4] deals with Voltage-gated potassium channel subunit beta-2 (Rattus norvegicus) (UniProt P62483). Description: KvBeta enzyme negative modulators, primary screen, biochemical, NADPH fluorescence (AID 622;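 active = fluorescence slope higher than the sample average by over 3 SD, cut at about -0.22 in these data, passing the limit was not always enough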;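 also: slope of raw intensity against log time taken from 70 to 1610 s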). The settings on record: recombinant KvBeta, 4-cyanobenzaldehyde reduction, at 10 µM, stronger effect = higher value.
For experiment [5] the target is unchanged. Description: KvBeta positive modulators, primary screen, biochemical, NADPH fluorescence (AID 623;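 active = NADPH fluorescence slope more negative than the mean of all samples by about 3 SD, 99.7% confidence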;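 also: fluorescence intensity change per second fitted from 20 to 320 s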). The settings on record: Recombinant KvBeta, NADPH fluorescence decrease slope, 10 min; at 10 µM; stronger effect = lower value.
In experiment [6] the target is Alpha-2C adrenergic receptor (Homo sapiens) (UniProt P18825). Description: modulators of alpha2C/GIRK thallium flux, primary screen, cell-based, HEK293 alpha2C/GIRK1/2 (AID 624;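 active = fluorescence slope after compound addition differing from the mean of all screened samples at 99.7% confidence, in either direction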;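 also: slope of fluorescence ratio to pre-addition baseline per second over 15 to 24 s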). The conditions noted are these: thallium flux BTC fluorescence, at 10 µM, actives lie on both sides.
The nature of experiment [7]: inhibitors of Sendai virus-induced IRF3 signaling, primary screen, TLR/RLR signaling modifier project, cell-based, Sendai virus stimulus, luciferase, 10K MLSCN set (AID 602276).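 Also: firefly luciferase from ISG56 promoter only with Renilla not read in this screen; 0% = Sendai virus plus DMSO and 100% = medium plus DMSO without virus.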 The conditions noted are these: HEK293 RL24 IRF3 luciferase reporter, at 10 µM, stronger effect = higher value. Background: Reporter assays use an easily measured gene product as a stand-in for the process of interest.

The nature of experiment [8]: inhibitors of poly I:C-induced TLR3 signaling, primary screen, cell-based, poly I:C stimulus, luciferase, 10K MLSCN set (AID 602277;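 active = inhibition of the reporter signal at or above 50%; inactive = inhibition below 50%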). The conditions noted are these: HEK293-TLR3 RL24 IRF3 luciferase reporter, at 10 µM, stronger effect = higher value.

Calls of active or inactive are those of the source.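 The calls were made as follows, unless noted: active = inhibition at or above 50% at 10 µM; inactive = inhibition below 50%.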

A word on the inhibition: it is the change of the read-out against control, counted positive when it falls.

Sequence of Voltage-gated potassium channel subunit beta-2 (Rattus norvegicus) (P62483 whole entry, looked up): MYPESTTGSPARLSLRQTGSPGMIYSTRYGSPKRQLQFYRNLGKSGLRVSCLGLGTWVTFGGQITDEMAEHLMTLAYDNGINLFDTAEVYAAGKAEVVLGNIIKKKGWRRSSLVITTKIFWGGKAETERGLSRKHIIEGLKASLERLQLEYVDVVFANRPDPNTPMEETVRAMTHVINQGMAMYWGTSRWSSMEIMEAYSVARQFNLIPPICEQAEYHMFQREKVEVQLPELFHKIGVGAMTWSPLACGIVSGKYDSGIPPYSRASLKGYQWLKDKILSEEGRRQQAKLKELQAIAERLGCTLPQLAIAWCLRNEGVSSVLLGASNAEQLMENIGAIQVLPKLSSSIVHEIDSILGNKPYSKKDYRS
Sequence of Alpha-2C adrenergic receptor (Homo sapiens) (P18825 whole entry, looked up): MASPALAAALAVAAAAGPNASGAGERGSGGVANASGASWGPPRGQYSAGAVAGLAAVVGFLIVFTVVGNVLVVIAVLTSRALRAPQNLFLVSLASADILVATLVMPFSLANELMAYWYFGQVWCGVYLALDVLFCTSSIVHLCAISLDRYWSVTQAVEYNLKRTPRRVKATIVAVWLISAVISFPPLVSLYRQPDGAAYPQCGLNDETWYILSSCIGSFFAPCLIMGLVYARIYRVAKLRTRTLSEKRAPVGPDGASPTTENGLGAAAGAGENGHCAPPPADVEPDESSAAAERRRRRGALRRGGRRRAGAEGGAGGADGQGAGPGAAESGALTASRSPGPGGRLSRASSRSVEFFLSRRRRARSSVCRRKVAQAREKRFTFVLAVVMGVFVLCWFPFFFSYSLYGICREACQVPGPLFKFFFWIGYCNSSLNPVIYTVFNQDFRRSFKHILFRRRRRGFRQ

As to `COc1cc(C(=O)NCCc2ccc3c(c2)OCCO3)ccc1OCC(=O)N1CCOCC1`, the cell count in experiment [1] worked out at 632. The inhibition was 2.4% (inactive) in experiment [1], -76.6% (inactive) in experiment [3], 14.7% (inactive) in experiment [7] and 15.3% (inactive) in experiment [8]. For the same compound, the inhibition of aggregation in experiment [2] was 11.3% (inactive). For the same compound, the nuclei count in experiment [2] stood at 87.3%; in experiment [3], 96.6%. For the same compound, in experiment [4], the fluorescence slope was -0.298 (inactive). In experiment [5], the NADPH fluorescence slope was -5.4e-05 (inactive). In addition, in experiment [6], the slope was 0.00507 (inactive).

In the case of `CC(C)COc1ccc(C2NC(=O)NC2=O)cc1` (stereo not drawn), the cell count in experiment [1] is 718. Also, the inhibition in experiment [1] is -10.2% (inactive); in experiment [3], 74.1% (inactive); in experiment [7], 1.04% (inactive); in experiment [8] it was 19.9% (inactive). Besides, the inhibition of aggregation in experiment [2] was -12.5% (inactive). The nuclei count in experiment [2] came to 117%; in experiment [3], 91.5%. The fluorescence slope in experiment [4] was -0.452 (inactive). Moreover, the NADPH fluorescence slope in experiment [5] was -2.2e-05 (inactive). In addition, the slope in experiment [6] was 0.00367 (inactive).

Regarding `CC(=O)C(Sc1ncnc2c1nnn2-c1ccc(F)cc1)C(=O)N(C)C` (stereo not drawn), the cell count in experiment [1] came out at 464. For the same compound, the inhibition in experiment [1] is -2.2% (inactive); in experiment [3], -51.7% (inactive); in experiment [7], -3.3% (inactive); in experiment [8], -23.2% (inactive). In experiment [2], the inhibition of aggregation was 2.3% (inactive). Moreover, the figures for the nuclei count in experiment [2] and in experiment [3] were 89.3% and 114%, respectively. In experiment [4], the fluorescence slope was -0.492 (inactive). Moreover, the NADPH fluorescence slope in experiment [5] was -1.7e-05 (inactive). Further, the slope in experiment [6] is 0.00752 (inactive).

Regarding `Cn1nnnc1SCC(=O)NC1CCCCC1`, the cell count in experiment [1] worked out at 228. Further, the inhibition in experiment [1] is 3.4% (inactive); in experiment [3] it was -0.8% (inactive); in experiment [7] it was 5.19% (inactive); in experiment [8], 19.8% (inactive). Moreover, the inhibition of aggregation in experiment [2] was 20% (inactive). In addition, the nuclei count in experiment [2] stood at 84.3%; in experiment [3] it was 79.2%. Further, in experiment [4], the fluorescence slope is -0.432 (inactive). Besides, the NADPH fluorescence slope in experiment [5] was 4.4e-07 (inactive). Moreover, the slope in experiment [6] is 0.00705 (inactive).

For the compound `Cc1cc(N=Cc2cc(Br)ccc2O)no1`, the cell count in experiment [1] was determined as 330. In addition, the inhibition in experiment [1] was -6.7% (inactive); in experiment [3], -147% (inactive); in experiment [7] it was 15.6% (inactive); in experiment [8], 15.7% (inactive). Also, the inhibition of aggregation in experiment [2] was -17.3% (inactive). Besides, the results for the nuclei count in experiment [2] and in experiment [3] were 106% and 121%, respectively. In experiment [4], the fluorescence slope is -0.311 (inactive). For the same compound, the NADPH fluorescence slope in experiment [5] is -3.4e-05 (inactive). In addition, the slope in experiment [6] was 0.00663 (inactive).

As for `Cc1ccc(C(=O)CSc2n[nH]c(-c3ccco3)n2)cc1C`, in experiment [1], the cell count worked out at 397. The inhibition is 0.7% (inactive) in experiment [1], 11.3% (inactive) in experiment [3], 0.966% (inactive) in experiment [7] and 10.8% (inactive) in experiment [8]. Further, the inhibition of aggregation in experiment [2] was -8.3% (inactive). Moreover, the nuclei count turned out to be 113% in experiment [2] and 106% in experiment [3]. The fluorescence slope in experiment [4] is -0.479 (inactive). Further, the NADPH fluorescence slope in experiment [5] is 1.8e-05 (inactive). For the same compound, the slope in experiment [6] was 0.00302 (inactive).

For the compound `O=C(CNC(=O)c1ccccc1C(=O)O)c1ccccc1`, the cell count in experiment [1] stood at 653. Also, the inhibition is 1.8% (inactive) in experiment [1], -147% (inactive) in experiment [3], -17.6% (inactive) in experiment [7] and -49% (inactive) in experiment [8]. In addition, the inhibition of aggregation in experiment [2] was 9.6% (inactive). The nuclei count was determined as 105% in experiment [2] and 124% in experiment [3]. Further, the fluorescence slope in experiment [4] is -0.42 (inactive). Further, the NADPH fluorescence slope in experiment [5] is 1.4e-05 (inactive). Moreover, the slope in experiment [6] is 0.00616 (inactive).

Consider `O=C(C1CCCCC1)N1CCC(c2nc3c(nnn3Cc3c(F)cccc3Cl)c(=O)[nH]2)CC1`, for which the cell count in experiment [1] came to 413. In addition, the inhibition in experiment [1] was -4.6% (inactive); in experiment [3], -110% (inactive); in experiment [7] it was 6.04% (inactive); in experiment [8], 27% (inactive). In addition, the inhibition of aggregation in experiment [2] is -15.9% (inactive). For the same compound, the results for the nuclei count in experiment [2] and in experiment [3] were 116% and 249%, respectively. Further, the fluorescence slope in experiment [4] is -0.454 (inactive). In experiment [5], the NADPH fluorescence slope is -0.000123 (inactive). In experiment [6], the slope is 0.00666 (inactive).

With `CC(C)NC(=O)c1ccc2c(c1)nnn2C`, in experiment [1], the cell count is 836. Moreover, the inhibition in experiment [1] is 8.2% (inactive); in experiment [3], -59.5% (inactive); in experiment [7], -4.12% (inactive); in experiment [8], 11.6% (inactive). Also, in experiment [2], the inhibition of aggregation was 4.8% (inactive). Moreover, the results for the nuclei count in experiment [2] and in experiment [3] were 104% and 116%, respectively. The fluorescence slope in experiment [4] was -0.471 (inactive). In addition, the NADPH fluorescence slope in experiment [5] is 2.3e-05 (inactive). Further, the slope in experiment [6] is 0.0055 (inactive).

Regarding `Cc1ccc(NC(=O)c2cc(S(=O)(=O)N3CCC4(CC3)OCCO4)ccc2F)cc1`, in experiment [1], the cell count worked out at 369. The inhibition in experiment [1] is -3.3% (inactive); in experiment [3], -43.7% (inactive); in experiment [7], -8.15% (inactive); in experiment [8], -22.3% (inactive). For the same compound, in experiment [2], the inhibition of aggregation is 12.5% (inactive). Besides, the nuclei count came to 102% in experiment [2] and 108% in experiment [3]. In experiment [4], the fluorescence slope is -0.441 (inactive). In experiment [5], the NADPH fluorescence slope was 3.1e-05 (inactive). In experiment [6], the slope is 0.0033 (inactive).

For the compound `Clc1ccc(OCc2nc(-c3ccccn3)no2)c(Br)c1`, in experiment [1], the cell count worked out at 814. Also, the inhibition in experiment [1] is 1.8% (inactive); in experiment [3], -1.9% (inactive); in experiment [7], -31.1% (inactive); in experiment [8], -134% (inactive). The inhibition of aggregation in experiment [2] is 4.2% (inactive). In addition, the nuclei count in experiment [2] is 95%; in experiment [3], 121%. Further, the fluorescence slope in experiment [4] is -0.595 (inactive). Also, in experiment [5], the NADPH fluorescence slope is -8.6e-06 (inactive). The slope in experiment [6] was 0.00567 (inactive).

Turning to `Cc1ccc(NCC(O)C(O)C(O)CO)cc1C` (stereo not drawn), the cell count in experiment [1] came out at 516. Moreover, the inhibition is 0.6% (inactive) in experiment [1], -52.4% (inactive) in experiment [3], 8.39% (inactive) in experiment [7] and 8.99% (inactive) in experiment [8]. Moreover, the inhibition of aggregation in experiment [2] is 1.3% (inactive). In addition, the values for the nuclei count in experiment [2] and in experiment [3] were 115% and 128%, respectively. Besides, the fluorescence slope in experiment [4] is -0.455 (inactive). The NADPH fluorescence slope in experiment [5] is 5.8e-07 (inactive). In experiment [6], the slope is 0.00562 (inactive).

For `Fc1ccccc1C(c1nnnn1Cc1ccc2c(c1)OCO2)N1CCN(Cc2ccccc2)CC1` (stereo not drawn), the cell count in experiment [1] turned out to be 324. In addition, the inhibition in experiment [1] was -0.8% (inactive); in experiment [3] it was 30.7% (inactive); in experiment [7] it was -8.04% (inactive); in experiment [8] it was -3.59% (inactive). In addition, the inhibition of aggregation in experiment [2] is -2.5% (inactive). In addition, the nuclei count in experiment [2] came to 112%; in experiment [3], 108%. Besides, the fluorescence slope in experiment [4] was -0.631 (inactive). For the same compound, the NADPH fluorescence slope in experiment [5] was 1.1e-05 (inactive). For the same compound, in experiment [6], the slope was 0.00506 (inactive).

Values taken from PubChem BioAssay.
